We go through seven compounds from PubChem BioAssay (NCI).

The structures appear in SMILES notation. Compounds without any hit were thinned out: in the full panel of roughly 83,000, 20% have a hit.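 Plates (96-well) were seeded with cells, treated with compound at one concentration, and incubated for 48 hours before percent growth was determined.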 Values without a mark were called inactive. Calls of active or inactive are those of the source. Rule for the calls: active = growth percent below 10; inactive = the rest.

Among the test systems are HCT-15 colon; HT29 colon; SNB-75 CNS; SNB-19 CNS; U251 CNS; PC-3 prostate; SK-MEL-5 melanoma; UACC-62 melanoma; LOX IMVI melanoma; SK-MEL-28 melanoma; SK-MEL-2 melanoma; EKVX NSCLC; SN12C renal; UO-31 renal; TK-10 renal; ACHN renal; CAKI-1 renal; A498 renal; CCRF-CEM leukemia; MOLT-4 leukemia.
Common to all, as to assay: NCI-60 one-dose screen, 48 h (100 = growth as untreated, 0 = no growth, -100 = all killed)
What all share (details): 10 µM unless noted

On to `Clc1nc(Cl)c2ncn(CCOCCn3cnc4c(Cl)nc(Cl)nc43)c2n1`, for which the growth was -78.7% (active) in the assay on HCT-15 colon; -60.5% (active) in the assay with HT29 colon; -92.3% (active) in the assay with SNB-75 CNS; -89.3% (active) with SNB-19 CNS; -72.3% (active) with U251 CNS; -93.4% (active) with PC-3 prostate. Also, the growth in the assay on SK-MEL-5 melanoma is -91.5% (active); in the assay with UACC-62 melanoma, -95.9% (active); in the assay on LOX IMVI melanoma it was -83.2% (active); in the assay with SK-MEL-28 melanoma, -95.7% (active); in the assay on SK-MEL-2 melanoma it was -76.8% (active); with EKVX NSCLC, -91.1% (active). Further, the growth in the assay on SN12C renal is -83.6% (active); with UO-31 renal, -95.4% (active); in the assay on TK-10 renal, -86% (active); in the assay with ACHN renal, -89.1% (active); in the assay on CAKI-1 renal, -94.6% (active); in the assay on A498 renal it was -92.4% (active). In addition, the results for the growth in the assay on CCRF-CEM leukemia and in the assay on MOLT-4 leukemia were -45.2% (active) and -68.9% (active), respectively.

For the compound `O=C1c2ccccc2C(=O)c2c(NCCN=Cc3ccccc3O)cccc21`, the growth is 40.7% with HCT-15 colon; 32.4% with HT29 colon; 68.4% with SNB-75 CNS; 65.3% in the assay on SNB-19 CNS; 60.5% in the assay on U251 CNS; 66.7% in the assay on PC-3 prostate. Moreover, the growth is 61.9% with SK-MEL-5 melanoma; 62.8% with UACC-62 melanoma; 21.3% with LOX IMVI melanoma; 91.7% in the assay with SK-MEL-28 melanoma; 108% in the assay with SK-MEL-2 melanoma; 56% with EKVX NSCLC. Further, the growth in the assay on SN12C renal was 50.3%; in the assay with UO-31 renal it was 39.3%; in the assay on TK-10 renal, 68.5%; in the assay on ACHN renal it was 30.9%; with CAKI-1 renal it was -10.3% (active); in the assay on A498 renal it was 35.1%. Besides, the growth is 59% in the assay on CCRF-CEM leukemia and -16.4% (active) in the assay with MOLT-4 leukemia.

For `Fc1ccc(C2CC(c3cccc(Nc4ccncc4)c3)=NN2c2ccc(Cl)cc2)cc1` (stereo not given), the growth in the assay with HCT-15 colon was 3.49% (active); in the assay on HT29 colon, 2.11% (active); with SNB-75 CNS it was 78.4%; in the assay with SNB-19 CNS, 87.5%; with U251 CNS, 8.99% (active); in the assay with PC-3 prostate, 49.4%. Moreover, the growth is 82.8% with SK-MEL-5 melanoma; 99.6% with UACC-62 melanoma; -67.1% (active) in the assay with LOX IMVI melanoma; 53.4% in the assay with SK-MEL-28 melanoma; 101% in the assay with SK-MEL-2 melanoma; 84.7% in the assay on EKVX NSCLC. Also, the growth is 68.5% with SN12C renal; 52.9% in the assay with UO-31 renal; 84.6% in the assay with TK-10 renal; 75.6% in the assay with ACHN renal; 43.6% in the assay with CAKI-1 renal; 78% with A498 renal. In addition, the values for the growth in the assay on CCRF-CEM leukemia and with MOLT-4 leukemia were 42.6% and 24%, respectively.

For the compound `COC(=O)Nc1nc2ccc(C(=O)c3cccc(I)c3)cc2[nH]1`, the growth in the assay on HCT-15 colon was 11.8%; in the assay on HT29 colon, 2.12% (active); in the assay with SNB-75 CNS, -15.3% (active); in the assay with SNB-19 CNS, 33.6%; with U251 CNS, 13.6%; in the assay with PC-3 prostate, 20.9%. Also, the growth in the assay on SK-MEL-5 melanoma is -33.9% (active); in the assay with UACC-62 melanoma, 24.8%; in the assay with LOX IMVI melanoma it was 16.6%; in the assay with SK-MEL-28 melanoma, 49.4%; in the assay on SK-MEL-2 melanoma it was 12.1%; in the assay with EKVX NSCLC, 29.9%. Besides, the growth with SN12C renal is 23.3%; with UO-31 renal it was 28.8%; with TK-10 renal, 42.4%; in the assay on ACHN renal, 17.5%; in the assay with CAKI-1 renal it was 5.37% (active); in the assay on A498 renal it was -15.3% (active). The growth with CCRF-CEM leukemia is 5.32% (active); with MOLT-4 leukemia, 19.1%.

As to `Nc1nc(N)nc(NCc2ccccc2)n1`, the growth with HCT-15 colon is 97.6%; in the assay with HT29 colon, 101%; with SNB-75 CNS, 96.5%; with SNB-19 CNS, 107%; in the assay on U251 CNS it was 105%; in the assay on PC-3 prostate it was 105%. Moreover, the growth was 103% in the assay with SK-MEL-5 melanoma; 101% with UACC-62 melanoma; 101% in the assay with LOX IMVI melanoma; 106% with SK-MEL-28 melanoma; 112% with SK-MEL-2 melanoma; 99.3% with EKVX NSCLC. Further, the growth with SN12C renal is 98.4%; in the assay with UO-31 renal it was 91.1%; in the assay with TK-10 renal, 95.8%; with ACHN renal, 106%; in the assay with CAKI-1 renal it was 99.7%; in the assay with A498 renal it was 105%. Also, the growth is 109% with CCRF-CEM leukemia and 95.4% with MOLT-4 leukemia.

Take `COc1ccc(C(=O)c2cc3c(N)c(C(=O)Nc4cccc(Br)c4C)sc3nc2C)cc1`: the growth in the assay on HCT-15 colon is 14.2%; in the assay with HT29 colon it was -1.07% (active); with SNB-75 CNS it was -16.9% (active); with SNB-19 CNS, 43%; in the assay with U251 CNS, 10.7%; with PC-3 prostate it was 21%. The growth is -36.2% (active) with SK-MEL-5 melanoma; 38% in the assay with UACC-62 melanoma; 19% in the assay with LOX IMVI melanoma; 62.1% in the assay on SK-MEL-28 melanoma; 17.6% in the assay on SK-MEL-2 melanoma; 38.3% with EKVX NSCLC. The growth in the assay on SN12C renal was 19.2%; in the assay on UO-31 renal it was 21%; in the assay with TK-10 renal, 54.3%; in the assay with ACHN renal, 24%; in the assay on CAKI-1 renal it was 15.2%; in the assay on A498 renal it was -13.2% (active). The growth in the assay on CCRF-CEM leukemia is 9.3% (active); with MOLT-4 leukemia it was 10.2%.

Turning to `CC(=O)N1N=C(c2cccc(Nc3ccncc3)c2)CC1c1ccc2c(c1)OCO2` (stereo not given), the growth was 81.2% in the assay on HCT-15 colon; 32.7% with HT29 colon; 80.2% in the assay on SNB-75 CNS; 94.8% with SNB-19 CNS; 82.8% in the assay on U251 CNS; 79% with PC-3 prostate. Further, the growth with SK-MEL-5 melanoma is 81.6%; in the assay on UACC-62 melanoma, 91.9%; with LOX IMVI melanoma it was 81.7%; with SK-MEL-28 melanoma it was 93.8%; with SK-MEL-2 melanoma, 99.9%; in the assay on EKVX NSCLC, 63%. Also, the growth in the assay with SN12C renal is 81%; in the assay on UO-31 renal, 84.5%; with TK-10 renal it was 98.1%; in the assay on ACHN renal it was 101%; in the assay with CAKI-1 renal it was 81.8%; with A498 renal it was 70.7%. For the same compound, the growth is 81.2% in the assay with CCRF-CEM leukemia and 77.7% in the assay on MOLT-4 leukemia.
